Test results published in ChEMBL document CHEMBL3988442, “University of Dundee, Small-Polar-MMV Screening Library” (2021).

Biological target: AMP-activated protein kinase, AMPK (Homo sapiens) (UniProt P54646+O43741+P54619+Q9UGJ0+Q9Y478+Q13131+Q9UGI9)
Test: AMP-dependent Kinase enzyme assay. An in vitro enzyme assay that detects ADP turnover that is directly proportional to AMPK activity. This uses naive AMPK that is activated during the assay with MK-8722
Assay type: functional
Set-up: scale not given: direction of the effect not stated beside the values
Settings: 30 µM

Structure (SMILES)	Percent Effect
O=C(NCCNc1ncccn1)N1CCN(Cc2cccnc2)CC1	-7.65%
CC(C)N1CCC(N2CCN(C3CCC3)CC2CCO)CC1 (stereo not given)	-21.6%
COc1ccc(CN2CCCC(Cn3nc(C)nc3C)C2)cc1F (stereo not given)	7.97%
Cc1cnn(CCCNC(=O)N2CCCCC(N3CCCC3)C2)c1 (stereo not given)	0.679%
CCn1cc(NC(=O)NCC(c2cccs2)N(C)C)cn1 (stereo not given)	-2.49%
c1cnn(Cc2cn3c(n2)CN(Cc2nccs2)CC3)c1	-0.581%
CCc1noc(C2CCN(C(=O)CCn3nc(C)cc3C)CC2)n1	0.146%
CC(C#N)CSc1ccccc1NCC(=O)Nc1ccc(F)cc1 (stereo not given)	17.1%
CCc1nc(CN2CCCC(NCc3nnc(C4CC4)o3)C2)no1 (stereo not given)	3.2%
CCc1ccc(CCC(=O)N2CCOCC2c2ncon2)cc1 (stereo not given)	4.51%
CC(=O)N1CCN(c2cc(C3CN(C)CCO3)nc(C)n2)CC1 (stereo not given)	9.39%
CN(C)CC1CSCCCN1C(=O)Nc1ccc(C(C)(C)C)cc1 (stereo not given)	3.67%
Cc1n[nH]c(C2CN(C(=O)c3ccco3)CCO2)n1 (stereo not given)	7.87%
Clc1ccccc1C1(c2ccnc(CC3CC3)n2)CCNCC1	-1.73%
Cc1cc2cc(C(=O)N[C@@H]3CC[C@@H](N4CCOCC4)[C@@H]3O)ccc2o1	5.33%
CC(C)c1nnc2n1CCN(CC(=O)Nc1nncs1)C2	1.97%
CCc1noc(C)c1C(=O)N1CCCC1c1c(C)nn(C)c1OC (stereo not given)	2.09%
COc1cc(C)nc(N2CCN(C(=O)c3ccc[nH]3)CC2)n1	-2.76%
O=C(NCc1cccnc1)C1CC(=O)N(CC2CC2)C1 (stereo not given)	-0.688%
Fc1ccc(CN2CCO[C@H]3[C@H](OCC4CC4)CC[C@@H]32)cc1	3.82%
